Data on 24 compounds can be found in PubChem BioAssay (EPA / NIEHS).

What is called AC50 is the midpoint of the concentration-response curve, whichever way the signal moves.

The source made the active and inactive calls. How the source made its calls: active means hit-call score of the fitted dose curve at least 0.9, where 1 is the maximum; inactive means score below 0.9.

The nature of experiment [1]: ATG_E_Box_CIS: Attagene CIS-FACTORIAL HepG2 Assay for human Enhancer Box (E-box) (AID 2282936). The note with it: HepG2 E-box cis-reporter transcription, actives raise or lower the signal. Summed up: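 Fluorescent reporter fragments separated by capillary electrophoresis gave the signal; mRNA came from HepG2 cells transfected with cis-element reporters and treated 24 h. Curves fitted bidirectionally relative to DMSO controls.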

Experiment [2] can be described thus: ATG_M_61_CIS: Attagene CIS-FACTORIAL HepG2 Assay for M61 Transcription Factor (Internal Marker) (AID 2282937). The following applies: HepG2 Attagene CIS-FACTORIAL M61 internal marker reporter; actives raise or lower the signal. Summed up:
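Multiplexed reporter mRNA assay, HepG2 human hepatoma cells, 24 h treatment. Signal: FAM-labelled, HpaI-digested RT-PCR fragments by CE. Fit: bidirectional, baseline DMSO.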

Experiment [3] is described as follows: ATG_EGR_CIS: Attagene CIS-FACTORIAL HepG2 Assay for human Early Growth Response 1 (EGR1) (AID 2282938). The note with it: HepG2 Attagene CIS-FACTORIAL EGR reporter mRNA; actives raise or lower the signal. Summed up:
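Multiplexed cis-reporter system in human hepatoma HepG2 cells, transiently transfected. Cells are dosed for 24 h; reporter transcripts are amplified, fluorescently tagged and sized by capillary electrophoresis, with DMSO as negative control.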

Experiment [4] can be described thus: ATG_M_19_CIS: Attagene CIS-FACTORIAL HepG2 Assay for M19 Transcription Factor (Internal Marker) (AID 2282939). The following applies: HepG2 Attagene CIS-FACTORIAL M19 internal marker reporter; actives raise or lower the signal. Summed up: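 Readout: fluorescent reporter-transcript fragments by capillary electrophoresis after RT-PCR. Human HepG2 liver cells carried transfected MRTU constructs reporting endogenous transcription-factor activity; exposure 24 h. Gain or loss of signal fitted relative to DMSO.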

Experiment [5] can be described thus: ATG_ERE_CIS: Attagene CIS-FACTORIAL HepG2 Assay for Estrogen Response Element (ERE) (AID 2282940). The following applies: HepG2 ERE cis-reporter, Attagene RNA transcript; actives raise or lower the signal. Summed up: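 Readout: reporter mRNA induction by RT-PCR, FAM-labelled primer extension, HpaI digestion and capillary electrophoresis, 24 h after dosing transfected HepG2 cells. Endogenous transcription factors act on cis-element-regulated reporters. Gain or loss fitted against DMSO.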

The nature of experiment [6]: ATG_Ets_CIS: Attagene CIS-FACTORIAL HepG2 Assay for human Erythroblast Transformation Specific (ETS) (AID 2282941). The note with it: HepG2 ETS cis-reporter transcription, actives raise or lower the signal. Summed up:
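Multiplexed reporter transcript profiling: HepG2, 24 h treatment, total RNA to cDNA, PCR, 6-FAM labelling, HpaI cut, capillary electrophoresis. Gain- or loss-of-signal fitted against DMSO.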

For experiment [7], the target named is Hepatocyte nuclear factor 3-beta (Homo sapiens) (UniProt Q9Y261). The experiment can be described thus: ATG_FoxA2_CIS: Attagene CIS-FACTORIAL HepG2 Assay for human Forkhead box A2 (FOXA2) (AID 2282942). The following applies: HepG2 cis-reporter transcription factor activity, 24 h; actives raise or lower the signal. Summed up:
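Multiplexed cis-element reporter assay in transiently transfected HepG2. Twenty-four hours post-dosing, RNA was reverse-transcribed, amplified, FAM-labelled, HpaI-digested and separated by CE. Activity gain or loss relative to DMSO.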

Experiment [8] in a line: ATG_FoxO_CIS: Attagene CIS-FACTORIAL HepG2 Assay for human Forkhead box O (FoxO) (AID 2282943). The following applies: HepG2 Attagene cis-reporter, FoxO element, mRNA; actives raise or lower the signal. Summed up: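 HepG2, transient MRTU transfection (cis element, endogenous TFs). Dose 24 h. TriZol RNA → oligo(dT) RT → PCR → 6-FAM primer extension → HpaI cut → CE. Gain/loss vs DMSO.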

Experiment [9] is described as follows: ATG_GATA_CIS: Attagene CIS-FACTORIAL HepG2 Assay for human GATA Binding Protein (AID 2282944). The note with it: HepG2 GATA cis-element reporter, Attagene multiplex mRNA; actives raise or lower the signal. Summed up:
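Read-out: fluorescent reporter mRNA fragments resolved by capillary electrophoresis after RT-PCR. Human liver HepG2 cells carried transiently transfected cis-regulated reporter constructs; chemicals incubated 24 h; gain or loss of signal fitted relative to DMSO.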

Experiment [10] is described as follows: ATG_GLI_CIS: Attagene CIS-FACTORIAL HepG2 Assay for human Zinc Finger Protein GLI1 (AID 2282945). The following applies: HepG2, Attagene cis-factorial reporter mRNA, GLI element; actives raise or lower the signal. Summed up: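 Bidirectional curve fits relative to DMSO, using reporter mRNA levels from RT-PCR plus capillary electrophoresis. Cells were HepG2 transiently carrying cis-regulated reporter constructs, harvested 24 h after dosing.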

Hepatocyte nuclear factor 3-beta (Homo sapiens), sequence (Q9Y261 whole entry, looked up): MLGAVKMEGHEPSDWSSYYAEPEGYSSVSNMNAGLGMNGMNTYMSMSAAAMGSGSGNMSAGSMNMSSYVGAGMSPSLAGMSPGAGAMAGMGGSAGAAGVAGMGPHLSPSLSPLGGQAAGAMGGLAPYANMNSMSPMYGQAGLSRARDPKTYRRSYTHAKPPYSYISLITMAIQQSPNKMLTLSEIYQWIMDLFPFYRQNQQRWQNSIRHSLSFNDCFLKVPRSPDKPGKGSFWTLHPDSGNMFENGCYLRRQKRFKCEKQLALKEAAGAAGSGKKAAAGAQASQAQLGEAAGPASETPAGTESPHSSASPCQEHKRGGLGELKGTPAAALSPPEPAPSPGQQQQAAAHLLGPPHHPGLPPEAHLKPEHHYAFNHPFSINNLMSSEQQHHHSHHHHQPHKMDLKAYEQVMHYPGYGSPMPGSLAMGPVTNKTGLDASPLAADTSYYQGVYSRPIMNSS

Take `CC(C)(c1ccc(OCC2CO2)cc1)c1ccc(OCC2CO2)cc1` (stereo not given): the AC50 in experiment [1] was 52.4 µM (active); in [3], 33.4 µM (active). In addition, the outcome in experiment [2], in experiment [4], in experiment [5], in [6], in [7] and in experiment [8] was inactive. Further, the compound was called inactive in [9] and in experiment [10].
For the compound `CCCCCCCCSC(=O)Oc1cc(Cl)nnc1-c1ccccc1`, the outcome in experiment [1], in [2], in experiment [3], in [4], in experiment [5] and in experiment [7] was inactive. Further, the call in experiment [10] was inactive. For the same compound, the AC50 in experiment [6] was 162 µM (active); in experiment [8], 141 µM (active); in [9] it was 149 µM (active).
With `CCOC(=O)/C=C(C)/C=C/C[C@@H](C)CCCC(C)C`, the AC50 was 106 µM (active) in experiment [1]; 158 µM (active) in experiment [3]; 157 µM (active) in experiment [4]; 158 µM (active) in experiment [9]; 149 µM (active) in experiment [10]. Moreover, the compound was classed as inactive in [2], in experiment [5], in experiment [6], in experiment [7] and in [8].
For `O=[N+]([O-])c1ccc(O)c([N+](=O)[O-])c1`, the result in experiment [1], in [2], in experiment [3], in experiment [4], in experiment [5] and in [6] was inactive. Further, the outcome in experiment [7], in [8], in experiment [9] and in experiment [10] was inactive.
On to `COc1cccc(C=O)c1`, for which the outcome in [1], in experiment [2], in experiment [3], in experiment [4], in experiment [5] and in experiment [6] was inactive. For the same compound, the compound was classed as inactive in experiment [7], in [8], in [9] and in [10].
Consider `CN(CCCC(=O)c1cccnc1)N=O`, for which the outcome in experiment [1], in experiment [2], in [3], in experiment [4], in [5] and in experiment [6] was inactive. For the same compound, the compound was called inactive in experiment [7], in experiment [8], in [9] and in experiment [10].
`CCc1ccccc1N`: the result in [1], in experiment [2], in experiment [3], in [4], in [5] and in experiment [6] was inactive. Further, the compound was called inactive in experiment [7], in experiment [8], in experiment [9] and in [10].
Turning to `Oc1ccc(-c2ccccc2)cc1`, the AC50 in [1] was 169 µM (active); in experiment [3], 68.5 µM (active); in [5] it was 2.15 µM (active). Besides, the compound was classed as inactive in experiment [2], in [4], in experiment [6], in experiment [7], in [8] and in [9]. The call in [10] was inactive.
`O=C(Cc1ccccc1)c1ccccc1`: the result in [1], in experiment [2], in experiment [3], in experiment [4], in experiment [6] and in experiment [7] was inactive. Moreover, the compound was called inactive in experiment [8], in [9] and in experiment [10]. Also, the AC50 in [5] is 24.9 µM (active).
As to `C=C(C)C(=O)[O][Sn]([CH2]CCC)([CH2]CCC)[CH2]CCC`, the AC50 in experiment [1] was 0.562 µM (active); in experiment [8], 0.665 µM (active). In addition, the call in experiment [2], in experiment [3], in experiment [4], in [5], in experiment [6] and in experiment [7] was inactive. The compound was called inactive in [9] and in experiment [10].
`Nc1cccc(Cl)c1`: the result in experiment [1], in [2], in experiment [3], in [4], in experiment [5] and in [6] was inactive. The outcome in experiment [7], in experiment [8], in [9] and in experiment [10] was inactive.
On to `c1ccc(N=NNc2ccccc2)cc1`, for which the result in experiment [1], in experiment [2], in [4], in [6], in [8] and in [9] was inactive. In addition, the AC50 in experiment [3] was 83.5 µM (active); in experiment [5] it was 26.3 µM (active); in experiment [7], 25.7 µM (active); in [10] it was 163 µM (active).
Regarding `C[C@H]1O[C@@H](O[C@H]2[C@@H](O)C[C@H](O[C@H]3[C@@H](O)C[C@H](O[C@H]4CC[C@@]5(C)[C@H](CC[C@@H]6[C@@H]5CC[C@]5(C)[C@@H](C7=CC(=O)OC7)CC[C@]65O)C4)O[C@@H]3C)O[C@@H]2C)C[C@H](O)[C@@H]1O`, the result in experiment [1], in experiment [2], in experiment [4], in experiment [5], in [7] and in [10] was inactive. Besides, the AC50 in [3] is 0.65 µM (active); in experiment [6] it was 0.0564 µM (active); in [8], 0.472 µM (active); in experiment [9], 0.131 µM (active).
As to `O=C(OC1CCCCC1)c1ccccc1C(=O)OC1CCCCC1`, the result in [1], in experiment [2], in experiment [4], in experiment [6], in experiment [7] and in [8] was inactive. For the same compound, the result in [9] and in experiment [10] was inactive. Besides, the AC50 was 25.1 µM (active) in experiment [3] and 29.2 µM (active) in experiment [5].
For the compound `CCOP(=S)(OCC)Oc1ccc(S(C)=O)cc1` (stereo not given), the result in [1], in experiment [2], in [3], in experiment [4], in [5] and in experiment [6] was inactive. For the same compound, the compound was called inactive in experiment [7], in experiment [8], in experiment [9] and in experiment [10].
For `C[C@H]1CCCC(=O)CCC/C=C/c2cc(O)cc(O)c2C(=O)O1`, the outcome in [1], in experiment [2], in experiment [4], in experiment [7], in experiment [9] and in experiment [10] was inactive. Moreover, the AC50 in experiment [3] was 10.2 µM (active); in experiment [5] it was 0.00291 µM (active); in experiment [6], 7.35 µM (active); in [8], 10.3 µM (active).
In the case of `CC(C)c1cccc(C(C)C)c1O`, the outcome in experiment [1], in experiment [2], in experiment [3], in [4], in experiment [5] and in [6] was inactive. For the same compound, the compound was classed as inactive in [7], in [8], in [9] and in [10].
Consider `CC(C)(c1ccccc1)c1ccc(O)c(C(C)(C)c2ccccc2)c1`, for which the AC50 in experiment [1] was 16.9 µM (active); in experiment [3], 9.29 µM (active); in [5], 5.86 µM (active); in experiment [8], 15.2 µM (active). Besides, the result in experiment [2], in experiment [4], in [6], in experiment [7], in [9] and in experiment [10] was inactive.
As for `CCN(CC)C(=O)Cl`, the result in [1], in experiment [2], in experiment [3], in experiment [4], in experiment [6] and in experiment [7] was inactive. Also, the compound was classed as inactive in experiment [8], in experiment [9] and in experiment [10]. Also, the AC50 in experiment [5] is 27.7 µM (active).
On to `CC(=[OH+])/C=C(/C)[O-].CC(=[OH+])/C=C(/C)[O-].CC(=[OH+])/C=C(/C)[O-].[Al]`, for which the result in [1], in experiment [2], in [3], in experiment [4], in experiment [5] and in experiment [6] was inactive. Also, the outcome in [7], in experiment [8], in [9] and in experiment [10] was inactive.
With `Cn1sc(Cl)cc1=O`, the outcome in experiment [1], in experiment [2], in experiment [3], in experiment [4], in experiment [5] and in experiment [6] was inactive. In addition, the compound was classed as inactive in [7], in experiment [8], in [9] and in experiment [10].
Turning to `N#CCc1ccc(Cl)cc1`, the result in experiment [1], in experiment [2], in [3], in experiment [4], in experiment [5] and in experiment [6] was inactive. Moreover, the compound was classed as inactive in experiment [7], in experiment [8], in experiment [9] and in experiment [10].
As for `COC[C@H](C)N(C(=O)CCl)c1c(C)csc1C`, the outcome in experiment [1], in experiment [2], in [3], in [4], in experiment [5] and in experiment [6] was inactive. For the same compound, the call in experiment [7], in experiment [8], in [9] and in [10] was inactive.
Take `COP(=O)(OC)O/C(=C\Cl)c1cc(Cl)c(Cl)cc1Cl`: the outcome in experiment [1], in experiment [2], in experiment [4], in experiment [6], in experiment [7] and in [8] was inactive. In experiment [9], the compound was classed as inactive. Besides, the AC50 was 37 µM (active) in experiment [3], 4.11 µM (active) in experiment [5] and 130 µM (active) in experiment [10].
